Usually Inhibition stands for how much of the control response was suppressed. Higher therefore signals strong suppression.

Holding throughout (type): functional
Test [1] deals with Plasmodium falciparum. Kind of test: GSK_TCMDC: Inhibition of Plasmodium falciparum 3D7 in whole red blood cells, using parasite LDH activity as an index of growth. Test compounds present at 2uM.
Test [2] deals with Plasmodium falciparum. Kind of test: GSK_TCMDC: Inhibition of Plasmodium falciparum Dd2 in whole red blood cells, using parasite LDH activity as an index of growth. Test compounds present at 2uM.
The test system of the next test is HepG2. Kind of test: GSK_TCMDC: Percent inhibition of human HepG2 cell line. Test compounds present at 10uM.

Take `Cl.O=C1c2ccccc2CN1CCCN1CCC(Oc2ccc(F)cc2)CC1`: the Inhibition was 97% with Plasmodium falciparum [1], 1% in the test with Plasmodium falciparum [2] and 14% with HepG2.

In the case of `CN1C(=O)C(=NN=C(S)N2CCOCC2)c2ccccc21`, the Inhibition with Plasmodium falciparum [1] came to 95%; in the test on Plasmodium falciparum [2], 54%; with HepG2, 57%.

`Cc1cc(O)c(CN(C)Cc2ccc(N(C)C)cc2)cc1C(C)C`: the Inhibition turned out to be 100% in the test with Plasmodium falciparum [1], 98% in the test with Plasmodium falciparum [2] and 3% in the test with HepG2.

For the compound `O=C(Nc1ccc(C(F)(F)F)cc1)NC1CCN(c2ccnc3ccccc23)C1.O=C(O)C(F)(F)F` (stereo not drawn), the Inhibition stood at 100% with Plasmodium falciparum [1], 89% in the test with Plasmodium falciparum [2] and 13% in the test with HepG2.

With `Fc1c(CNCC2CCN(CC3CCCCC3)CC2)cccc1C(F)(F)F.O=C(O)C(F)(F)F`, the Inhibition in the test on Plasmodium falciparum [1] turned out to be 93%; in the test with Plasmodium falciparum [2], 7%; in the test with HepG2, 35%.

Take `Cc1cc(Nc2nc(NCc3cccnc3)nc3ccccc23)n[nH]1`: the Inhibition turned out to be 100% in the test with Plasmodium falciparum [1], 33% in the test on Plasmodium falciparum [2] and 11% in the test on HepG2.

Regarding `CC(=O)O.CC(C)c1ccc(C2CCN(CCCCNC(=O)c3ccc(NC(=O)c4ccc(C(F)(F)F)cc4)cc3)CC2)c(O)c1`, the Inhibition in the test on Plasmodium falciparum [1] is 99%; with Plasmodium falciparum [2], 100%; in the test with HepG2, 47%.

With `O=C(Cn1cc(C=C2SC(=NC3CCCC3)N(C3CCCC3)C2=O)c2ccccc21)N1CCCC1`, the Inhibition is given as 100% in the test with Plasmodium falciparum [1], 100% with Plasmodium falciparum [2] and 5% in the test with HepG2.

With `CC(C)Sc1nc2c(c(=O)n1Cc1ccco1)C1(CCCC1)Cc1ccccc1-2`, the values for the Inhibition in the test on Plasmodium falciparum [1], in the test on Plasmodium falciparum [2] and in the test on HepG2 were 98%, 10% and 8%, respectively.

On to `CN(C)c1cccc2c(S(=O)(=O)Nc3cccc(CCN4CCC(N5CCCCC5)CC4)c3)cccc12`, for which the Inhibition with Plasmodium falciparum [1] is reported as 98%; in the test with Plasmodium falciparum [2], 54%; in the test with HepG2 it was 41%.

For the compound `COc1cccc(-c2[nH]c3ccccc3c2CN2CCC(c3c(C)cccc3C)CC2)c1`, the Inhibition with Plasmodium falciparum [1] is 99%; in the test on Plasmodium falciparum [2], 24%; in the test on HepG2 it was 32%.

Turning to `CCCCN1CCN(c2cc(NS(=O)(=O)c3ccc(C(=O)Nc4ccc(C(F)(F)F)cc4)cc3)ccc2OC)CC1.O=C(O)C(F)(F)F`, the Inhibition is reported as 99% with Plasmodium falciparum [1], 20% with Plasmodium falciparum [2] and 17% with HepG2.

Take `CC(C)(CN)c1cc(-c2ccc(Cl)c(O)c2)c(-c2ccncc2)o1.Cl`: the Inhibition in the test with Plasmodium falciparum [1] was 92%; in the test on Plasmodium falciparum [2], 97%; in the test with HepG2, 44%.

As to `N#Cc1c(N)nc(SCC(=O)Nc2cc(C(F)(F)F)ccc2Cl)c(C#N)c1-c1cccs1`, the Inhibition with Plasmodium falciparum [1] is 90%; in the test with Plasmodium falciparum [2], 96%; with HepG2, 23%.

As to `O=C(Nc1cccc(Cl)c1N1CCOCC1)C(Cl)(Cl)Cl`, the Inhibition in the test with Plasmodium falciparum [1] was found to be 96%; with Plasmodium falciparum [2], 95%; in the test on HepG2 it was 3%.

For the compound `CSc1nccc(-c2ccc3ccnc(N)c3c2)n1`, the Inhibition in the test with Plasmodium falciparum [1] worked out at 100%; with Plasmodium falciparum [2], 98%; in the test with HepG2 it was 30%.

With `CNC(=O)NC1=NC(C)(C)N(OCc2ccc(Cl)c(Cl)c2)C(NC(=O)NC)=N1`, the Inhibition in the test on Plasmodium falciparum [1] is recorded as 99%; in the test with Plasmodium falciparum [2], 0%; in the test on HepG2, 1%.

In the case of `COc1ccccc1C1CCN(C2CCC(NC(=O)/C=C/c3cccc(Cl)c3)CC2)CC1` (stereo not drawn), the values for the Inhibition in the test on Plasmodium falciparum [1], in the test on Plasmodium falciparum [2] and in the test with HepG2 were 92%, 20% and 54%, respectively.

As to `O=C(Nc1cccc(-c2nc3ccccc3[nH]2)c1)c1cccc(NC(=O)c2ccco2)c1`, the Inhibition in the test on Plasmodium falciparum [1] was found to be 91%; with Plasmodium falciparum [2] it was 45%; with HepG2, 9%.

Take `O=C(Cn1c(CCc2cccc(F)c2F)nc(=O)c2ccccc21)N(CCCN1CCCC1)Cc1ccc(-c2ccc(C(F)(F)F)cc2)cc1.O=C(O)C(O)C(O)C(=O)O`: the Inhibition worked out at 100% with Plasmodium falciparum [1], 80% in the test on Plasmodium falciparum [2] and 54% in the test on HepG2.

As for `COc1cccc2c(NN=Cc3cccc(Cl)c3)ccnc12`, the Inhibition in the test with Plasmodium falciparum [1] stood at 100%; in the test on Plasmodium falciparum [2] it was 77%; in the test with HepG2 it was 19%.

`Cc1cccc(-c2nc(Nc3ccncc3)c3ccc([N+](=O)[O-])cc3n2)n1`: the Inhibition amounted to 87% in the test with Plasmodium falciparum [1], 13% with Plasmodium falciparum [2] and 0% in the test with HepG2.

On to `CCNc1cc(C(=O)N[C@@H](Cc2ccccc2)[C@H](O)CNC(CC)c2cccc(Cl)c2)cc(N2CCCCS2(=O)=O)c1.Cl` (stereo partly drawn), for which the Inhibition in the test with Plasmodium falciparum [1] is 100%; in the test with Plasmodium falciparum [2] it was 98%; in the test on HepG2, 12%.

`Cl.Oc1ccc(Nc2nc(NCC3CCCO3)c3ccccc3n2)cc1` (stereo not drawn): the Inhibition was determined as 100% with Plasmodium falciparum [1], 57% with Plasmodium falciparum [2] and 7% with HepG2.

For `Cc1cc2ncn(-c3nccc(NCc4ccc(F)c(C)c4)n3)c2cc1C.O=C(O)C(F)(F)F`, the Inhibition in the test on Plasmodium falciparum [1] came to 90%; in the test with Plasmodium falciparum [2], 82%; in the test with HepG2, 10%.

For the compound `CC(C)(C)c1ccc(CNC(=O)/C=C/c2ccc(CNC3CCNCC3)cc2)cc1`, the Inhibition is given as 96% in the test with Plasmodium falciparum [1], 21% in the test on Plasmodium falciparum [2] and 6% in the test on HepG2.

In the case of `CC(CN1CCN(C)CC1)C(=O)Nc1ccc(-c2cccc(-c3nc4cc(F)ccc4[nH]3)c2)cc1` (stereo not drawn), the Inhibition in the test with Plasmodium falciparum [1] is reported as 100%; with Plasmodium falciparum [2], 99%; with HepG2 it was 8%.

`CC(C)c1ccc(CN2CCC(CNC(=O)c3cc(-c4ccc(N(C)C)cc4)cs3)C2)cc1.O=C(O)C(F)(F)F` (stereo not drawn): the Inhibition is listed as 83% in the test on Plasmodium falciparum [1], 32% in the test with Plasmodium falciparum [2] and 36% in the test on HepG2.

For the compound `Cc1cc(C(F)(F)F)n2nc(C(=O)N(Cc3cncn3Cc3cccc(F)c3)CC3CC3)cc2n1`, the values for the Inhibition with Plasmodium falciparum [1], in the test on Plasmodium falciparum [2] and in the test on HepG2 were 100%, 92% and 0%, respectively.

`CC(=O)N[C@H](C(=O)Nc1ccc(-c2cccc(-c3nc4cccc(C)c4[nH]3)c2)cc1)C(C)C`: the Inhibition with Plasmodium falciparum [1] worked out at 89%; in the test with Plasmodium falciparum [2], 10%; in the test with HepG2, 9%.

Regarding `Cc1ccc2nc3ccccc3c(NCCN3CCN(C)CC3)c2c1.Cl`, the Inhibition in the test with Plasmodium falciparum [1] came to 100%; with Plasmodium falciparum [2], 6%; with HepG2, 19%.

The record behind these values is ChEMBL document CHEMBL1157539, “Thousands of chemical starting points for antimalarial lead identification” (Nature, 2010).
